Laboratory results published in PubChem BioAssay (NCI).
Compounds without any hit were thinned out: in the full panel of roughly 79,000, 15% have a hit. A number with no mark means an inactive call. The source made the active and inactive calls. Rule as the data show it: active = growth inhibition above about 70%; inactive = the rest.

Test: NCI Yeast Anticancer Drug Screen. Data for the rad14 strain (AID 159);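 also: 0% = growth of vehicle-treated control cultures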
Conditions: S. cerevisiae rad14 strain growth inhibition, hits give high values
Description: Growth inhibition of yeast strains with defined genetic alterations is measured as a screen for potential anti-cancer activity. Selected strains with alterations in DNA damage repair or cell cycle control were exposed to compounds and growth inhibition was measured relative to vehicle treated controls. The strain used in this assay is rad14

| SMILES | growth inhibition (at 1.2 µM) [%] | growth inhibition (at 3.7 µM) | growth inhibition (at 11.0 µM) | growth inhibition (at 33.0 µM) | growth inhibition (at 100.0 µM) |
| --- | --- | --- | --- | --- | --- |
| C/C(=N\OCC(O)CNCCSCc1ccccc1)c1ccccc1Cl (stereo not given) | 30 | 46% | 85% (active) | 99% (active) | 99% (active) |
| CCCNC(=O)OCc1c(COC(=O)NCCC)c(-c2ccc(Cl)c(Cl)c2)n2c1CCC2 | -28 | -3% | 0% | 54% | 73% (active) |
| CCCN=Cc1cc(Cc2ccc(O)c(C=NCCC)c2)ccc1O | 57 | 97% (active) | 98% (active) | 99% (active) | 98% (active) |
| NC(=S)N/N=C1\c2ccccc2CCC1CCC1(O)CCc2ccccc2C1=O (stereo not given) | 2 | 7% | 47% | 82% (active) | 86% (active) |
| CC1CCC(C2=CSC3CCCCC3N2)CC1 (stereo not given) | -20 | -16% | -11% | -6% | 76% (active) |
| CC(C)(CN1CCCCC1)C(=O)/C=C/c1c(Cl)cccc1Cl | 44 | 54% | 92% (active) | 99% (active) | 99% (active) |
| COC(=O)C(=O)CC(=O)c1cccc(OC)c1 | -8 | 7% | 33% | 67% | 94% (active) |
| CC(=O)CC(c1ccccc1)c1c(O)c2ccccc2oc1=O (stereo not given) | -4 | 0% | -8% | 19% | 68% |
